Only some compounds are listed: those with a hit (about 8.3% of all), similar ones and a draw of the others.
MCF10A rerep = DNA re-replication induction in MCF 10a cells. MCF 10A DNA re-replication, Hoechst nuclear intensity, 48 h. Potency, µM (top dose mostly 46.1 µM), for the others: at the top dose activity, positive = re-replication, hits mostly activators. hit rate 2.9% among 350,000; note: potency is the fitted concentration of half-maximal effect; % of control where 0% means no effect; nearly all actives have a fitted effect of over 50% in size
RORg inh = inhibitors of mouse ROR gamma transcriptional activity | Drosophila S2 Gal4-RORgamma UAS-luciferase reporter, 20 h | hit rate 5.4% among 310,000 | AID 2551 | Potency, µM (highest dose often 53.6 µM), for inactives: at the highest dose activity change, negative = inhibition, usual class: inhibitors; note: potency is the fitted concentration of half-maximal effect; % is set by controls: 0 for no effect and ±100 for the full control effect; nearly all actives have a fitted effect of over 60% in size
Target sequence (P51450 whole entry, looked up, the tested form may be a part): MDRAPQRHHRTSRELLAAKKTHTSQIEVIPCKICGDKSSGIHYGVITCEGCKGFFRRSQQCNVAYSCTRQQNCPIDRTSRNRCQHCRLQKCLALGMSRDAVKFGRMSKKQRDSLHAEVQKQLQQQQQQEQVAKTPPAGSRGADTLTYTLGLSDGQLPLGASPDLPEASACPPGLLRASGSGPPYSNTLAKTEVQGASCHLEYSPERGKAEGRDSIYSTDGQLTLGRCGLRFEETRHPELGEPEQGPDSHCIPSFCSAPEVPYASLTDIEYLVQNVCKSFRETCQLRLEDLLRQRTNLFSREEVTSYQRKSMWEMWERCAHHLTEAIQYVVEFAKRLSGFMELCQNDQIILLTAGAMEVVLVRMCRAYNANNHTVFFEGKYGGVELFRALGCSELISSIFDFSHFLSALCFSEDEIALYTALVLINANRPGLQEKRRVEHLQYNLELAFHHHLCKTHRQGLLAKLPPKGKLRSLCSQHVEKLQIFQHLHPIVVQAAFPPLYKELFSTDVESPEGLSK
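In this cell-based reporter format, copper sulfate (700 uM final) drives Gal4–ROR gamma fusion expression from a metallothionein promoter in Drosophila Schneider cells; compounds preincubated 1 hr, reporter read after 20 hr at ambient temperature.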
SW480 rereplic = DNA re-replication induction in SW480 cells | SW480 DNA re-replication, Hoechst DNA content imaging, 48 h | Potency, µM (highest dose often 46.1 µM), without a hit: at the top dose re-replication activation, actives largely listed as activators | hit rate 1.8% among 340,000 | AID 624297; note: potency is the fitted concentration of half-maximal effect; % of control where 0% means no effect; nearly all actives have a fitted effect of over 55% in size
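Quantitative HTS format with DMSO vehicle controls; 48 hr drug incubation at 37 C, then 40 min Hoechst staining and scanning imager measurement at 405 nm excitation.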
BCR signal inh = chronic active BCR signaling inhibition; ABC-DLBCL IkBa-CBG/CBR reporter, luminescence ratio, 4 h; Potency, µM (series often up to 46.1 µM), inactives show top-dose activity change, negative = inhibition, most hits filed as inhibitors; hit rate 0.05% among 340,000; active = well fitted inhibition curve with a large enough effect in the signal ratio, with a control signal flat, not every such curve was filed as active; inconclusive = small, poorly fitted or top-dose-only effect, or effect the other way, or a change in a side signal; the % refers to the signal ratio;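 note: potency is the fitted concentration of half-maximal effect; plate controls were basal doxycycline-induced cells for no effect and cells given 10 µM MG132 for full effect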
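Cell line TMD8 (human ABC DLBCL), stably expressing tet-inducible CBG68-IkBa fusion and CBR; IMDM/0.5% FBS; cpd up to 46 uM; dox induction, 4 h, 37C/5% CO2; dual luminescence; green/red ratio; MG132 control.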
Giardia kill = Giardia lamblia killing; activity change, % at 7.66 µM, hits read low; AID 540267; hit rate 0.15% among 340,000; Giardia lamblia trophozoite viability; in the data active = activity change below about -80%; inconclusive = between about -30% and that limit;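 note: parasites exposed to compound for two days anaerobically before the ATP read; % is set by controls: 0 for no effect and ±100 for the full control effect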
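Trophozoite viability was measured as ATP-dependent luminescence, read 15-30 min after reagent addition. Before that, parasites at 100 cells/well were exposed to compounds for 48 h, anaerobically, at 37 deg C.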
Gal4-VP16 FLuc = counter-screen for ROR gamma inhibitors: Gal4-VP16 reporter. AID 2546. Potency, µM (series often up to 53.6 µM), without a hit: at the highest dose activity, negative = inhibition, most hits filed as inhibitors. hit rate 3.5% among 310,000. Drosophila S2 Gal4-VP16 UAS-luciferase, luminescence, 20 h;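 note: Gal4-VP16 expression switched on by copper sulfate through the metallothionein promoter; potency is the fitted concentration of half-maximal effect; % is set by controls: 0 for no effect and ±100 for the full control effect; nearly all actives have a fitted effect of over 50% in size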
Numbers without * were called inactive; ? = inconclusive; · = no result shown; [ ] = remark or other dose. Unless noted, calls come from the whole dose curve; as a rule, active = well fitted curve in the direction sought with a large enough effect; inconclusive = small, poorly fitted or top-dose-only effect, or another doubt; inactive = no such curve, though single readings can be large; an effect the other way counts as inactive or inconclusive.

SMILES | MCF10A rerep | RORg inh | SW480 rereplic | BCR signal inh | Giardia kill | Gal4-VP16 FLuc
CCOc1ccc(OCCC(=O)N(CCC(C)C)c2c(N)n(Cc3ccccc3)c(=O)[nH]c2=O)cc1 | -7% | · | ? | 15% | -8 | ·
Cc1ccc(C23CC4CC(CC(C(=O)N5CCN(C)CC5)(C4)C2)C3)cc1 | ? | -2% | 20% | 2% | 10 | 0%
Cc1nn2c(NCCCN(C)C)c3c(nc2c1-c1ccccc1)CCCC3 | 2% | ? | -59% | ? | -7 | 3%
c1ccc(-c2noc(C3CCCCC3)n2)nc1 | ? | 3.5µM* | 2% | -19% | 13 | -27%
Cc1noc(C)c1NC(=O)N(C)C[C@@H]1Oc2c(NC(=O)c3ccncc3)cccc2C(=O)N([C@H](C)CO)C[C@@H]1C | -12% | · | 5% | 1% | -28 | ·
O=C(CCC1N=C2c3ccccc3N=C(SCc3ccccc3F)N2C1=O)NCc1ccc(F)cc1 (stereo not drawn) | · | · | · | 9% | · | ·
COCCn1c(=O)c(-c2cc(F)cc(F)c2)nc2cnc(OCc3ccccc3)nc21 | · | -1% | · | · | · | -11%
O=C(Cc1csc(Nc2nc(=S)[nH]c3ccccc23)n1)NCc1ccc(Cl)cc1 | 16µM* | 3.5µM* | ? | 0% | 5 | 10µM*
Cc1ccc(-n2nc(CC#N)c(C#N)c2N)cc1 | -7% | -20% | -3% | 11% | ? | -6%
COCCN1CSC(=S)N(Cc2ccco2)C1 | ? | ? | 5.8µM* | -1% | ? | -15%
NC(=O)CC(NC(=O)c1ccc(Br)cc1)c1ccc(N2CCC(Cc3ccccc3)CC2)c([N+](=O)[O-])c1 (stereo not drawn) | 8% | -6% | -2% | -21% | 11 | 20µM*
CCCn1c(SCC(=O)NC(C)(C)C)nnc1-c1ccco1 | 6% | 5% | 0% | -12% | 0 | -16%
CCc1cc2c(=O)n(Cc3ccco3)c(SCc3c(C)noc3C)nc2s1 | 3.3µM* | ? | 2.6µM* | ? | -1 | -61%
OC(C#Cc1ccccn1)c1cccs1 (stereo not drawn) | ? | 10µM* | ? | ? | -21 | 4.5µM*
CC(=O)NC1CCCC(NC(C)=O)C1 (stereo not drawn) | -20% | · | -2% | · | 10 | ·
CCOC(=O)C1=C(C)NC(=S)NC1c1ccc(C)s1 (stereo not drawn) | -25% | 8.9µM* | -39%[1.84 µM] | -5% | 8 | ?
CC(C)(C)NC(=O)[C@H]1CC[C@H]2[C@@H]3CC[C@H]4NC(=O)C=C[C@]4(C)[C@H]3CC[C@]12C | ? | ? | -98% | 4% | 1 | -19%
COc1ccccc1[C@@H]1C(c2ccccc2)=NN(c2ccccc2)[C@H]1C(=O)N1CCOC1=O | ? | 2% | ? | 0% | 8 | 1%
COC(=O)C1=C(c2ccc(OC)cc2)OC(=O)C1(C)C | 2% | 0% | 0% | -6% | 6 | -2%
CCCCN1CCCc2cc(CN(CCCN3CCOCC3)C(=O)Nc3ccc(CC)cc3)ccc21 | · | · | · | 2% | · | ·
N#Cc1ccc2c(c1)N(CCCN1CCC(O)CC1)c1ccccc1S2 | 1% | 3% | 7% | · | · | -1%
Nc1cccc(N2C(=O)c3cccc4c(N)ccc(c34)C2=O)c1 | 2% | 1% | -22% | -12% | 4 | -1%
COc1ccc2cc1Oc1ccc(cc1)CC1c3c(cc(OC)c4c3Oc3cc5c(cc3O4)CCNC5C2)CCN1C (stereo not drawn) | ? | 4.5µM* | 0% | ? | ? | 7.1µM*
CN(C)N=Nc1nc2c(c(=O)n(C)c(=O)n2C)n1CC1CO1 (stereo not drawn) | 16µM* | 15% | 16µM* | ? | -4 | -21%
Clc1ccc(OCCn2cnc3ccccc32)cc1 | 16% | 4µM* | 27% | 13% | -14 | 10%
SMILES | MCF10A rerep | RORg inh | SW480 rereplic | BCR signal inh | Giardia kill | Gal4-VP16 FLuc
O=S(=O)([N-]c1nc2ccccc2nc1-n1cc[n+](Cc2ccccc2)c1)c1ccc(Cl)cc1 | 18µM* | 6% | 18µM* | -1% | 5 | 2%
Cc1ccc(S(=O)(=O)N2CCN(c3nc(-c4cccs4)nc(C)c3C)CC2)cc1 | · | · | · | · | -10 | ·
N#Cc1c(C(F)(F)F)cc(-c2cccc(Cl)c2)[nH]c1=O | 16µM* | ? | ? | ? | 35 | -5%
COc1ccc(C(=O)N[C@H](C(=O)Nc2nc3ccccc3[nH]2)C(C)C)cc1 | ? | -33% | 9.2µM* | ? | -4 | -17%
Cc1cc(C(=O)CCl)c(C)n1-c1cccc(S(=O)(=O)N2CCOCC2)c1 | ? | 10µM* | 16% | ? | 2 | -12%[10 µM]
COc1cccc(NC(=O)C2C3C=CC4(O3)C2C(=O)N(CCCN2CCCCC2)C4C(=O)NC2CCCCC2)c1 (stereo not drawn) | -1% | -29% | 10% | 13% | 0 | 8%
CCOC(=O)c1c(C)n(C)c2ccc(OCC(O)Cn3nc(C)c(Br)c3C)cc12 (stereo not drawn) | 15µM* | 4% | 9% | ? | 8 | -6%
COC(=O)CC1c2ccccc2C(Cc2ccc3c(c2)OCO3)=C(C)N1C(=O)OC (stereo not drawn) | · | -6% | · | · | · | 1%
COc1ccc(/C=C2\CCc3c2nc2ccccc2c3C(=O)O)cc1OC | ? | 8.9µM* | 4% | -3% | ? | 11µM*
CCC(=O)NC(=S)Nc1cccc(-c2nc3ncccc3o2)c1 | -10% | 13µM* | 2% | -2% | -9 | -18%
Cc1cccc(OCC(=O)NCC(=O)N/N=C/c2cc(Br)cc(Br)c2O)c1 | ? | 2µM* | ? | -1% | -2 | 6.3µM*
COc1ccc(NC(=O)c2c(Nc3ccccc3)sc(C(=O)c3ccc(F)cc3)c2N)cc1 | 18% | -120% | 5% | ? | 0 | 13µM*
CCCCNC(=S)NCc1ccc2c(c1)cc(C)n2C | -13% | 11µM* | -3% | ? | 2 | ?
C[C@@H]1COC(=O)[C@H](Cc2ccc(F)cc2)CC/C=C/C[C@@H](CC(=O)N[C@@H](CO)Cc2ccccc2)C(=O)N1 | 2% | · | ? | 0% | -9 | ·
O=c1oc2ccccc2cc1-c1nc2c(s1)CCc1ccccc1-2 | ? | 26% | 21µM* | 2% | 3 | -7%
CCOC(=O)c1c(-c2ccccc2)csc1/N=C/C1C(=O)CCCC1=O | ? | 32% | ? | ? | -9 | 7%
O=C(NNC(=O)c1ncc(Cl)c(Cl)c1Cl)c1ccc(F)cc1 | ? | 7.1µM* | 30% | ? | 40 | 5µM*
Cc1ccc(-c2nnc(Nc3ccc(C(N)=O)cc3)c3ccccc23)cc1S(N)(=O)=O | · | · | · | 5% | · | ·
CCC(=O)NC(=S)Nc1cccc(C(C)=O)c1 | -1% | 11µM* | -2% | 5% | 27 | 13%

High-throughput results (PubChem BioAssay)
